Compound activity (PubChem)
The list is not random: actives were taken first. Their share in the collection is about 21%.
NS1 function inh: inhibitors of influenza NS1 protein function; AID 2326; Potency, µM (highest dose often 46.1 µM), for the others: at the highest dose activity, positive = more growth; hit rate 0.4% among 270,000; note: potency is the fitted concentration of half-maximal effect; actives are rising curves; nearly all actives have a fitted effect of over 50% in size
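A cell-based growth assay was used: compounds that relieve NS1-induced slow growth of budding yeast raise OD600. Assay medium was yeast nitrogen base with ammonium sulphate and -URA supplement, pH 6.0, with 2% galactose.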
CHX counter: counter-screen for Shiga toxin inhibitors: cycloheximide protein synthesis inhibition | AID 2314 | hit rate 12% among 300,000 | cell reporter, cycloheximide protein synthesis inhibition counterscreen | max response, %; in the data active = max response mostly above about 13%, no sharp cut-off; inactive = mostly below about 14%; note: read at 38.3 µM for the half of the compounds with a filed dose; 0% is about no effect
Pf growth 96h: P. falciparum growth inhibition at 96 hour, primary screen for plastid delayed-death inhibitors | P. falciparum luciferase reporter growth, 96 h | Potency, µM (titrated, usually from 28.7 µM), for the others: at the highest dose activity change, negative = inhibition, usual class: inhibitors | hit rate 6.9% among 320,000 | AID 504834; active = well fitted inhibition curve with a large enough effect; inconclusive = small, poorly fitted or top-dose-only effect, or another doubt; inactive = no such curve, though single readings can be large or run the other way; note: potency is the fitted concentration of half-maximal effect; % is set by controls: 0 for no effect and ±100 for the full control effect
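Plates of compound plus infected erythrocytes (2% hematocrit, 0.05% parasitemia final) incubate 96 hours, 37 C, 5% CO2. Detection reagent added; reduced luminescence from the parasites' luciferase reporter flags inhibition.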
Shiga inhibitor: Shiga toxin inhibition; Vero cells, Shiga toxin protein synthesis inhibition reporter; inhibition, % at 38.7 µM; hit rate 9.2% among 290,000; AID 2315; in the data active = inhibition mostly above about 28%, no sharp cut-off; inactive = mostly below about 43%; note: 0% is about no effect
Pf growth 48h: inhibits P. falciparum growth in the first generation, 48 h; P. falciparum luciferase growth in erythrocytes, 48 h; Potency, µM (doses to about 28.7 µM), without a hit: at the highest dose activity change, negative = inhibition, hits mostly inhibitors; hit rate 5.9% among 310,000; AID 504832; active = well fitted inhibition curve with a large enough effect; inconclusive = small, poorly fitted or top-dose-only effect, or another doubt; inactive = no such curve, though single readings can be large or run the other way; note: potency is the fitted concentration of half-maximal effect; % is set by controls: 0 for no effect and ±100 for the full control effect
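Luciferase-expressing P. falciparum in infected erythrocytes (2% hematocrit, 0.1% parasitemia final) in RPMI 1640/0.5% Albumax were exposed to compound for 48 hours at 37 C, 5% CO2; growth read as luminescence.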
SARS PLpro yeast: SARS-CoV PLP inhibition in yeast. hit rate 0.19% among 330,000. AID 485353. S. cerevisiae expressing SARS-CoV PLpro, growth rescue. Potency, µM (titrated, usually from 32.9 µM), for the others: at the highest dose activity, positive = growth rescue, most hits filed as activators; note: potency is the fitted concentration of half-maximal effect; 0% is about no effect; nearly all actives have a fitted effect of over 55% in size
The depositor's hits bear a star; i = inactive; ? = inconclusive; / = no result given; [ ] = remark or other dose. Unless noted, calls come from the whole dose curve.

SMILES	NS1 function inh	CHX counter	Pf growth 96h	Shiga inhibitor	Pf growth 48h	SARS PLpro yeast
COc1cccc2sc3ccc(C#CC4(O)CCCCC4)cc3c(=O)c12	-87.2%	38.9*	?	43.4*	39.4%	-27.7%
Cc1nnc(SCC(=O)c2cc(C)n(C3CC3)c2C)s1	-64.3%	81.0*	165.3%	69.2*	-4.2%	-3.1%
Cc1ccc(CNC(=O)CN(c2ccc(C(C)C)cc2)S(=O)(=O)c2c(C)noc2C)cc1	12.7%	1.3	10.4µM*	-3.3	-7.7%	0.2%
Cc1ccc(C(=O)NCCC(=O)N2CCC3(CC2)NCCc2[nH]cnc23)cc1C	-1.2%	11.4*	4.3%	-2.1	-2.6%	-3.6%
COc1ccc(/C=N\NC(=O)c2ccccc2OC)cc1COc1c(F)c(F)c(F)c(F)c1F	-34.6%	11.9*	?	18.6	0.2%	2.1%
O=S(=O)(NCC(c1cccnc1)N1CCN(c2ccccc2)CC1)c1cc(F)ccc1F (stereo unspecified)	-56.2%	-0.3	2.1%	14.6	10.4µM*	-11.1%
CCOC(=O)c1ccc(NC(=O)CSc2nc(N3CCOCC3)nc(N3CCOCC3)n2)cc1	16.5%	-0.7	-10.5%	-11.5	-25.0%	-1.9%
O=C(Cn1cc(C(F)(F)F)ccc1=O)N/N=C/c1ccc(Cl)cc1	8.3%	-1.4	44.4%	-11.9	40.0%	6.8%
COc1cc(CNCc2cccc(OC)c2OC)cc(OC)c1	?	10.0	-8.7%	/	0.0%	4.9%
CCc1nnc(NC(=O)CSc2ncc(-c3ccccc3)[nH]2)s1	14.1%	38.0*	/	20.0	23.8%	-7.4%
C/C(=N\NC(=O)C(=O)N/N=C(\C)c1cccc(O)c1)c1cccc(O)c1	2.5%	7.3	16.2%	17.4	-7.9%	-0.8%
CCCOc1ccc(Br)cc1/C=N/O	-43.6%	-1.6	56.9%	38.9	33.3%	/
Cc1ccccc1NC1=NCC(c2ccc([N+](=O)[O-])cc2)S1 (stereo unspecified)	/	7.5	-24.1%	-7.1	?	6.1%
O=C(NCCN1CCOCC1)c1noc2c1CCc1ccccc1-2	2.4%	49.2*	/	70.7*	158.9%	-0.8%
Cc1ccc(N2CSC3=C(C#N)C(c4cccs4)CC(=O)N3C2)cc1 (stereo unspecified)	13.2%	11.3	14.7µM*	31.3	/	3.6%
CCOC(=O)C1CCCN(CCC(=O)Nc2cc(OC)ccc2OC)C1 (stereo unspecified)	-13.8%	-3.1	?	-7.2	-123.3%	-0.9%
CC(C)n1c(=O)c(C=Nc2ccc(S(N)(=O)=O)cc2)c(O)n(Cc2ccco2)c1=O	13.7%	-1.6	-7.6%	-21.6	0.4%	-14.1%
CCCCCN(C(=O)CCC(=O)OCC(=O)Nc1ccc(C)cc1F)c1c(N)n(CCCC)c(=O)[nH]c1=O	12.6%	-4.0	27.0%	14.7	1.2%	?
O=C(COc1ccccc1[N+](=O)[O-])Nc1ccc(N2CCN(C(=O)c3cccs3)CC2)cc1	4.8%	-2.4	-28.9%	14.6	10.4µM*	0.7%
CCOc1ccc(-c2nn[nH]n2)cc1OCC	6.5%	-4.5	?	0.7	5.9%	7.4%
NC(=O)c1ccccc1NC(=O)CS(=O)(=O)Cc1ccccc1	3.5%	-4.3	9.28µM*	53.8	23.8%	5.9%
O=C(CCc1nnc2ccc(N3CCCC3)nn12)Nc1cc(F)ccc1F	10.2%	-8.8	18.2%	0.7	10.1%	-4.7%
CC1CCCC(NC(=O)COC(=O)c2ccccc2[N+](=O)[O-])C1C (stereo unspecified)	/	30.3*	22.1%	83.5*	5.6%	-15.4%
COc1ccc(C(CNC(=O)COc2ccc(Cl)cc2C)N2CCCCC2)cc1 (stereo unspecified)	-3.4%	1.6	-29.0%	26.3	11.7µM*	0.8%
COc1ccc(C2C(C(=O)NCCN(C)C)c3ccccc3C(=O)N2C)cc1OC (stereo unspecified)	8.2%	12.0	?	1.3	0.4%	-0.5%
O=C(NC1CCC(O)CC1)c1cccc2cccnc12 (stereo unspecified)	1.7%	-0.4	-12.2%	-6.0	12.4%	0.8%
COc1cccc(OCc2nn3c(=O)c(-c4ccccc4)nnc3s2)c1	2.0%	2.4	?	-4.0	?	0.6%
O=C(CSc1cccc[n+]1[O-])Nc1cc2c(cc1Cl)C(=O)c1ccccc1C2=O	-26.3%	26.4*	85.9%	81.5*	116.4%	21.9%
CCN1C[C@]2(COC)CC[C@H](OC)[C@@]34C1[C@]1(OCO[C@@]15C[C@H](OC)[C@H]1C[C@@H]3[C@@H]5[C@H]1OC)[C@@H](O)[C@H]24	/	/	26.1%	/	8.4%	/
Cc1ccc2c(COC(=O)c3ccccc3F)cc(=O)oc2c1	-2.7%	26.7*	222.6%	128.0*	243.2%	-13.0%
